Assay results from PubChem BioAssay AID2057 (The Scripps Research Institute Molecular Screening Center, 2009).
About 2,100 (0.66%) of roughly 320,000 compounds were called active.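 How the source made its calls: active means inhibition above the mean inhibition of all tested compounds plus 3 SD, set per campaign (cut at about 40% in these data); inactive means the rest.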 The entries come from a sample that favours actives as a whole.

Each compound was assayed against Induced myeloid leukemia cell differentiation protein Mcl-1 (Homo sapiens) (UniProt Q07820) (assay: inhibitors of MCL1 binding to BIM-BH3, primary screen, biochemical, fluorescence polarization (AID 2057;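 further: 0% = DMSO wells and 100% = unlabeled Bim-BH3 peptide control; higher means more loss of mP so more displacement of Bim peptide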)). Details: GST-MCL1 / FITC-Bim-BH3 fluorescence polarization; at 10.9 µM; stronger effect = higher value.
Induced myeloid leukemia cell differentiation protein Mcl-1 (Homo sapiens), sequence (Q07820 whole entry, looked up): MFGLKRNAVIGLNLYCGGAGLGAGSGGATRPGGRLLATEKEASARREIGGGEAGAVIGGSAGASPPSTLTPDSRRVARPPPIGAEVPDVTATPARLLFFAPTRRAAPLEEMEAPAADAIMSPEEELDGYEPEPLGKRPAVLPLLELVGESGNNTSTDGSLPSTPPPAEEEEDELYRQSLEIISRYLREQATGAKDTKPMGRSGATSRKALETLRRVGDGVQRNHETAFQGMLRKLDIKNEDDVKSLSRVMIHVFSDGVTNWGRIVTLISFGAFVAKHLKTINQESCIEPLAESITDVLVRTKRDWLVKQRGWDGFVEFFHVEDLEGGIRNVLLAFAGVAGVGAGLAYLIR
For O=C(C[n+]1cc(Br)cc2ccccc21)c1ccc(F)cc1, the inhibition was 63.3% (active).
For CCOC(=O)c1cc2n(c1N)-c1ccccc1C2=O, the inhibition was 153% (active).
With Cc1nn(C)c(Oc2ccccc2)c1CCNS(=O)(=O)c1ccc(F)cc1 the inhibition was 2.92% (inactive).
In the case of Cc1c(CN2CCCCC2)c(O)n(CCO)c(=O)c1C#N, the inhibition is reported as 18.2% (inactive).
For COc1cccc(NC(=O)C2C(c3ccccc3)C2(Cl)Cl)c1 (configuration not stated), the inhibition was 6.86% (inactive).
COCCCNC(=O)CNC(=S)N(Cc1cc(OC)c(OC)c(OC)c1)C1CCCC1 was tested, and the inhibition was -4.92% (inactive).
For CCC(C)[C@H]1COCCS(=O)(=O)N1Cc1ccc(C)cc1 (some centres not stated), the inhibition was -11.6% (inactive).
In the case of Cc1cc(C)c(CN2CCN(C(=O)Cn3ccc(NC(=O)OCc4ccccc4)nc3=O)CC2)c(C)c1, the inhibition is reported as 2.72% (inactive).
With COc1ccc2oc(=O)c(C(=O)NCc3ccccn3)cc2c1 the inhibition was 0.27% (inactive).
O=C1c2ccccc2C(=O)c2c1cccc2N1CCN(CCO)CC1 was tested, and the inhibition was 60.6% (active).
In the case of CC(=O)N(CC(O)CO)c1c(I)c(C(=O)NCC(O)CO)c(I)c(C(=O)NCC(O)CO)c1I (configuration not stated), the inhibition is reported as -0.91% (inactive).
For O=c1[nH]c(N2CCOCC2)nc2ccccc12, the inhibition was 2.38% (inactive).
Cn1c(-c2ccc(C(F)(F)F)cc2)cc2onc(-c3ccccc3)c2c1=O was tested, and the inhibition was 4.36% (inactive).
In the case of CC(=O)Nc1ccc(S(=O)(=O)NC2Cc3ccccc3C2)cc1, the inhibition is reported as 1.26% (inactive).
Cc1c(-c2ccccc2)nc(N)c(C#N)c1-c1cccs1 was tested, and the inhibition was 4.53% (inactive).
For Cc1c(C)c(C)c(S(=O)(=O)N2CCC3(CC2)OCCO3)c(C)c1C, the inhibition was 6.11% (inactive).
For COc1ccc(CCn2c(=N)c(C(=O)NCC3CCCO3)cc3c(=O)n4cccc(C)c4nc32)cc1OC (configuration not stated), the inhibition was 2% (inactive).
In the case of Cn1c2ccccc2c(=O)c2c(=O)n(Cc3ccco3)c(COc3ccccc3)nc21, the inhibition is reported as 60.6% (active).
C=C(C)CSc1nnc(-c2ccc(C)cc2)n1N was tested, and the inhibition was -0.24% (inactive).
In the case of CCc1cc(CNC(=O)CC2C(=O)NCCN2Cc2ccccc2C(F)(F)F)on1 (configuration not stated), the inhibition is reported as 17.3% (inactive).
In the case of O=C(COC(=O)c1ncc(Cl)c(Cl)c1Cl)NNC(=O)c1ccccc1, the inhibition is reported as 5.89% (inactive).
With CS(=O)(=O)Nc1ccccc1N=C(c1ccccc1)c1ccccc1 the inhibition was -1.05% (inactive).
In the case of C=CCNC(=O)CSc1nc2scc(-c3ccco3)c2c(=O)n1CC=C, the inhibition is reported as -5.54% (inactive).
With Cc1ccc2nc(COc3ccc(N(C)S(=O)(=O)c4ccccc4)cc3)cc(=O)n2c1 the inhibition was 42% (active).
In the case of CC(CC(=O)N1CCN(c2ccccc2)CC1)S(=O)(=O)c1ccc2c(c1)NC(=O)CS2 (configuration not stated), the inhibition is reported as -2.69% (inactive).
c1ccc2c(c1)CSc1sccc1C2=C1CCNCC1 was tested, and the inhibition was 8.84% (inactive).
In the case of Oc1ccc2ccccc2c1N=Nc1nccs1, the inhibition is reported as 61.4% (active).
With O=C(C1=C(O)C(=O)N(Cc2ccccc2)C1c1ccco1)c1ccco1 (configuration not stated) the inhibition was 4.91% (inactive).
For Cc1ccc(NC(=O)c2cc(-c3ccc(C)o3)nc3ccccc23)nc1, the inhibition was 56.2% (active).
In the case of CSc1ccccc1NC(=O)c1cnc2sc(C)cn2c1=O, the inhibition is reported as 3.46% (inactive).
In the case of O=C(CCCn1c(SCC(=O)c2ccccc2)nc2ccccc2c1=O)NCC1CCCO1 (configuration not stated), the inhibition is reported as 0.98% (inactive).
For O=C(OCc1cc(Cl)ccc1OC(F)F)c1cccnc1, the inhibition was -0.26% (inactive).
In the case of CCOC(=O)c1ccc(NC(=O)Cn2cnc3cc(C)c(C)cc32)cc1, the inhibition is reported as 5.35% (inactive).
COc1ccc2[nH]c(C)c(CCN(Cc3cccs3)C(=S)Nc3ccccc3OC)c2c1 was tested, and the inhibition was 65.3% (active).
O=C(OCC(=O)N1CCOCC1)c1ccc2ccccc2c1 was tested, and the inhibition was -1.12% (inactive).
In the case of O=C1CCN(C(=O)Nc2ccccc2)N1, the inhibition is reported as -0.78% (inactive).
In the case of CC(C)c1ccc2oc(=O)cc(CN3CCN(Cc4ccccc4)CC3)c2c1, the inhibition is reported as -0.09% (inactive).
In the case of CCCN(C(=O)c1nc2nccc(C)n2n1)c1c(N)n(Cc2ccccc2)c(=O)[nH]c1=O, the inhibition is reported as 0.15% (inactive).
For O=C(CCc1c[nH]c2ccccc12)NCCOc1ccccc1, the inhibition was 0.99% (inactive).
In the case of Cc1cc2ccccc2n1CCNC(=O)COc1ccc2ccccc2c1, the inhibition is reported as 2.6% (inactive).
COc1ccccc1/C=C/C(=O)NC(=S)N1CCOCC1 was tested, and the inhibition was -5.3% (inactive).
In the case of Cc1ccc(C(=O)N/N=C/c2cccc3ccccc23)cn1, the inhibition is reported as -3.5% (inactive).
O=C(Nc1nccs1)c1cc(S(=O)(=O)N2CCOCC2)c(Cl)cc1Cl was tested, and the inhibition was 5.02% (inactive).
COc1ccccc1-c1oc2ccccc2c1C#CCCCCO was tested, and the inhibition was -3.18% (inactive).
With O=C(N/N=C\c1cc(Br)c(Br)o1)C1COc2ccccc2O1 (configuration not stated) the inhibition was 10.5% (inactive).
In the case of O=c1[nH]c2ccc(S(=O)(=O)N3CCCC3)cc2[nH]1, the inhibition is reported as 5.45% (inactive).
COc1ccc(CCNC(=O)CSCc2ccc(Br)cc2)cc1OC was tested, and the inhibition was 13.2% (inactive).
In the case of CCN1CC=C2C(C#N)=C(N)C(C#N)(C#N)[C@H](c3ccoc3)[C@H]2C1, the inhibition is reported as 171% (active).
O=C1c2ccccc2C(=O)c2c1cccc2N1CCN(Cc2ccccc2)CC1 was tested, and the inhibition was 7.86% (inactive).
With O=C1c2ccccc2C(=O)N1CCC(O)C[N+](=O)[O-] (configuration not stated) the inhibition was 0.99% (inactive).
For COCCn1c(N)c(N(Cc2ccccc2)C(=O)C2CCCCC2)c(=O)[nH]c1=O, the inhibition was 0.45% (inactive).
With O=C(Nc1ccc(C(=O)O)c(O)c1)c1ccccc1 the inhibition was -1.25% (inactive).
With COc1ccc(NC(=O)C2=CC(c3ccc(OC)c(OC)c3)=NS(=O)(=O)N2C)cc1 the inhibition was -1.75% (inactive).
In the case of O=C(c1ccc(F)c(S(=O)(=O)N2CCOCC2)c1)N(CCc1ccccc1)Cc1ccccc1, the inhibition is reported as 32.4% (inactive).
For O=c1[nH]c(=O)c2nc3ccccc3nc2[nH]1, the inhibition was 40.2% (active).
In the case of C=CCOc1cccc(C2C(C(=O)c3ccc(C)o3)=C(O)C(=O)N2c2nnc(C)s2)c1 (configuration not stated), the inhibition is reported as 81.2% (active).
CCC(=O)c1ccc(OCC(=O)Nc2ccc(N3CCCCC3)cc2)cc1 was tested, and the inhibition was 0.81% (inactive).
CC(C)COC(=O)C1C2C=CC3(CN(C(C)c4ccc(Br)cc4)C(=O)C13)O2 (configuration not stated) was tested, and the inhibition was -1.26% (inactive).
CN1C(=O)/C(=C/c2ccco2)SC1=Nc1cccc(C(=O)O)c1 was tested, and the inhibition was 44.5% (active).
CCNC(=S)N(CCN(CC)CC)Cc1cc2cc3c(cc2[nH]c1=O)OCCO3 was tested, and the inhibition was 13.5% (inactive).
With Cc1ccc(OCC(=O)Nc2ccccc2Sc2ccc(Cl)cc2)c([N+](=O)[O-])n1 the inhibition was 3.45% (inactive).
CCOC(=O)N1CCN(Cc2nnc(-c3ccccc3Cl)o2)CC1 was tested, and the inhibition was 2.02% (inactive).
CCOC(=O)N1CCN(C(=O)C(C)NC(=O)c2ccco2)CC1 (configuration not stated) was tested, and the inhibition was -1.38% (inactive).
For CCOc1cc(C(=S)N2CCOCC2)ccc1OS(=O)(=O)c1ccc(Br)cc1, the inhibition was 2.62% (inactive).
With Cc1cc(C)n2nc(C(=O)N(C)C(c3ccccc3)c3ccccc3)nc2n1 the inhibition was -7.96% (inactive).
With Cc1ccnc(NC(=O)CNC(=O)c2ccccc2)c1 the inhibition was 6.08% (inactive).
CCc1nnc(SCc2cccc(F)c2)nc1CC was tested, and the inhibition was 0.71% (inactive).
For Cc1nn(C(=O)c2ccoc2C)c(N)c1-c1ccccc1, the inhibition was 193% (active).
In the case of CC(=O)N1CCN(C(=O)c2cc(-c3ccc(C)o3)nc3ccccc23)CC1, the inhibition is reported as 7.28% (inactive).
In the case of CC[C@]1(O)C[C@@H]2CN(CCc3c([nH]c4ccccc34)[C@@](C(=O)OC)(c3cc4c(cc3OC)N(C)[C@H]3[C@@](O)(C(=O)OC)[C@H](OC(C)=O)[C@]5(CC)C=CCN6CC[C@]43[C@@H]65)C2)C1, the inhibition is reported as 119% (active).
For Cc1cc(C)c(-c2csc(NC(=O)CCCc3nc4ccccc4c(=O)[nH]3)n2)c(C)c1, the inhibition was -5.51% (inactive).
With COc1ccc2ccccc2c1CNCc1ccccn1 the inhibition was 4.21% (inactive).
In the case of Cc1cc(C)n(-c2nnc(C)n2NC(=O)c2cccc(Cl)c2)n1, the inhibition is reported as -1.3% (inactive).
For Cc1ccc(OCC(=O)c2cc(C)n(Cc3ccco3)c2C)c([N+](=O)[O-])n1, the inhibition was -1.45% (inactive).
COc1ccccc1NC(=O)COC(=O)Cc1ccc(S(=O)(=O)N2CCCCC2)s1 was tested, and the inhibition was -0.05% (inactive).
For CCOc1ccc(N2CC(C(=O)NCCN3C(=O)S/C(=C\c4cccnc4)C3=O)CC2=O)cc1 (configuration not stated), the inhibition was -2.41% (inactive).
In the case of COc1ccc(CN2CC(C(=O)NC3CCCCC3)CC2=O)cc1 (configuration not stated), the inhibition is reported as 1.62% (inactive).
With COc1ccc(S(=O)(=O)N2CCCCC2)cc1NC(=O)c1cc([N+](=O)[O-])ccc1N1CCOCC1 the inhibition was 3.68% (inactive).
In the case of COc1ccccc1NC(=O)CSc1nc2sc3c(c2c(=O)n1-c1ccccc1)CCN(C)C3, the inhibition is reported as -0.79% (inactive).
In the case of CC(=O)c1ccc(NC(=O)CCc2nnc3ccc(NCc4ccco4)nn23)cc1, the inhibition is reported as 2.1% (inactive).
With COc1ccc(SCCN2CCN(CC(C)C)CCC2=O)cc1 the inhibition was -4.27% (inactive).
With CN(C(=O)COC(=O)c1cc(-c2ccco2)nc2ccccc12)C1CCS(=O)(=O)C1 (configuration not stated) the inhibition was 105% (active).
With COc1ccc(CNC(=O)c2cc3c(=O)n4ccccc4nc3n(CC3CCCO3)c2=N)cc1 (configuration not stated) the inhibition was 9.61% (inactive).
COc1ccc(C2C3=C(CCCC3=O)N(CC(=O)O)C3=C2C(=O)CCC3)cc1 was tested, and the inhibition was 8.95% (inactive).
CSc1ncccc1C(=O)OCc1ccc(Br)cc1 was tested, and the inhibition was 4.52% (inactive).
With O=C(C/C(=N\NC(=O)c1ccccc1Br)C(F)(F)F)c1cccs1 the inhibition was 12.5% (inactive).
For C=CCn1c(=S)[nH]c2scc(-c3ccco3)c2c1=O, the inhibition was 67.4% (active).
For COc1ccc(OC)c(C(C)NC(=S)Nc2ccc(S(=O)(=O)Nc3ncccn3)cc2)c1 (configuration not stated), the inhibition was 5.87% (inactive).
In the case of Cc1ccc(C2C(C#N)C(C#N)N3CCCN23)cc1 (configuration not stated), the inhibition is reported as -13.7% (inactive).
CCCn1c(C(C)Nc2nc(-c3ccc(C)cc3)cs2)nc2cc(Cl)c(N3CCCCC3)cc21 (configuration not stated) was tested, and the inhibition was 5.75% (inactive).
For CS(=O)(=O)N1CCc2nc(-c3ccccc3)sc2C1, the inhibition was 7.75% (inactive).
For CC1CCN(C(=O)c2ccc(S(=O)(=O)Cc3cc(F)ccc3F)c([N+](=O)[O-])c2)CC1, the inhibition was 6.72% (inactive).
